6 compounds from PubChem BioAssay can be followed below.

Test [1] in a line: growth inhibition of DIPG glioma cells, dose response, cell-based, SU-DIPG-XVII, MIPE5.0, CellTiter-Glo, qHTS (AID 1347060; cut-off not given, nearly all actives have AC50 up to about 26 µM;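 for AC50: cells exposed to compound for 48 hours before viability readout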). The settings on record: SU-DIPG-XVII viability, CellTiter-Glo ATP luminescence.
A short description of test [2]: growth inhibition of DIPG glioma cells, dose response, cell-based, SU-DIPG-XIII, MIPE4.0, CellTiter-Glo, qHTS (AID 1347061; cut-off not given, nearly all actives have AC50 up to about 37 µM;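 note: cells exposed to compound for 48 hours before readout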). The settings on record: SU-DIPG-XIII viability, CellTiter-Glo ATP luminescence. A general note: In ATP-based viability assays light output follows the ATP content of the culture.
Test [3] is described as follows: growth inhibition of DIPG glioma cells, dose response, cell-based, JHH-DIPG-1, MIPE4.0, CellTiter-Glo, qHTS (AID 1347062; cut-off not given, nearly all actives have AC50 up to about 27 µM;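 for AC50: cells exposed to compound for two days before readout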). The settings on record: JHH-DIPG-1 viability, CellTiter-Glo ATP luminescence.
Test [4] in a line: growth inhibition of DIPG glioma cells, dose response, cell-based, SU-DIPG-IV, MIPE4.0, CellTiter-Glo, qHTS (AID 1347063; cut-off not given, nearly all actives have AC50 up to about 30 µM;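 note: compound exposure lasted 48 hours before the viability readout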). The settings on record: SU-DIPG-IV viability, CellTiter-Glo ATP luminescence.
A short description of test [5]: growth inhibition of DIPG glioma cells, dose response, cell-based, SU-DIPG-XIII, MIPE5.0, CellTiter-Glo, qHTS (AID 1347064; cut-off not given, nearly all actives have AC50 up to about 23 µM;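 for AC50: cells exposed to compound for 48 hours before the viability read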). The settings on record: SU-DIPG-XIII viability, CellTiter-Glo ATP luminescence.
The nature of test [6]: viability loss in pontine glioma line – cell-based, SU-DIPG-XXV, MIPE5.0, CellTiter-Glo, qHTS, dose response (AID 1347065; cut-off not given, nearly all actives have AC50 up to about 26 µM;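 note: cells exposed to compound for 48 hours before ATP readout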). Particulars: CellTiter-Glo ATP luminescence.
Test [7] is described as follows: SU-DIPG-VI glioma cell viability, MIPE4.0 library, CellTiter-Glo luminescence, qHTS (AID 1347066; cut-off not given, nearly all actives have AC50 up to about 30 µM;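 note: cells exposed to compound for 48 hours before readout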). The settings on record: CellTiter-Glo ATP luminescence.
Test [8] is described as follows: JHH-DIPG-1 glioma cell viability, MIPE5.0 library, CellTiter-Glo luminescence, qHTS (AID 1347067; cut-off not given, nearly all actives have AC50 up to about 26 µM;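 note: cells exposed to compound for 48 hours before readout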). The settings on record: JHH-DIPG-1 glioma viability, CellTiter-Glo ATP luminescence.
Test [9] is described as follows: SU-DIPG-XXV glioma cell viability, MIPE5.0 library, qHTS (AID 1347068; cut-off not given, nearly all actives have IC50 up to about 30 µM;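 for IC50: cells exposed to compound for 48 hours before viability readout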). In general terms: qHTS replaces the single test concentration by a dilution series.
A short description of test [10]: modifiers of HSF1 nuclear foci, imaging, Selleck Cancer Library (AID 1347162; in the data active = plate-normalised HSF1 focus index below about 0.46). The settings on record: human cells, at 10 µM; SSMD: measured here: HSF1 foci SSMD mean; cell count: measured here: cell number; plate-normalised HSF1 focus index: stronger effect = lower value.
The nature of test [11]: ovarian cancer cell viability with rucaparib, profiling panel, oncology-focused library, rucaparib conditional (AID 1508598). Particulars: patient-derived ovarian cancer cells, CellTiter-Glo viability, 144 h, stronger effect = lower value.
Test [12] can be described thus: sensitizers of A549 cells to miR-34 induction, primary screen, imaging, A549 dox-inducible miR-34, nuclei and caspase counts (AID 1347080;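 active = compounds whose cell count with miR-34 switched on is under 0.7 times the count with it off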). Particulars: A549 miR-34 inducible, Hoechst nuclei count, 48 h.
A short description of test [13]: survival rescue of mitochondrial mutant cells in low glucose, primary screen, MELAS cybrids, Rieske KO mouse fibroblasts, CellTiter-Glo (AID 1508586;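 active = mean z-score across replicates of 1.96 or higher in either the MELAS or the Rieske mutant cell line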;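 note: z relative to plate mean and SD of compound and empty wells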).
The mark [14] stands for this setting: stronger effect = lower value, cell number ratio, induced over uninduced.
The mark [15] stands for this setting: measured here: relative caspase fold change +Dox/-Dox.
Setting [16] is: measured here: total cells with miR-34 induction, stronger effect = lower value.
Where [17] appears, read: measured here: total cells without miR-34 induction.
[18] abbreviates: MELAS cybrid survival, CellTiter-Glo 48 h, stronger effect = higher value.
[19] abbreviates: Rieske KO mouse fibroblast survival, CellTiter-Glo 72 h.

Results filed as inconclusive are left out. Active and inactive are the calls of the source.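 Rule for the calls, unless noted: active = normalized viability below 100% at a tested concentration; inactive = the rest.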

As for `NC(=O)Nc1cc(-c2cccc(F)c2)sc1C(=O)N[C@H]1CCCNC1`, the concentration at half-maximal activity (AC50) in [1] was 1480 nM (active); in test [2], 20900 nM (active); in test [3], 526 nM (active); in [4], 5900 nM (active); in test [5], 2090 nM (active); in test [6], 1180 nM (active). Besides, the AC50 in [7] was 18700 nM (active); in test [8], 3320 nM (active). In addition, the half-inhibitory concentration (IC50) in test [9] was 2950 nM (active). Besides, the SSMD in test [10] is -1.43. Moreover, the cell count in [10] amounted to 7360. The plate-normalised HSF1 focus index in test [10] is 0.95 (inactive). Moreover, the viability in [11] (at 0.000305 µM, OCI-C5x cells, with rucaparib 10 µM, 100% = cells with rucaparib alone) is 130% (inactive); in [11] (at 0.000305 µM, OCI-C5x cells, without rucaparib), 94.3% (active); in [11] (at 0.000305 µM, OCI-P5x cells, with rucaparib 20 µM, 100% = cells with rucaparib alone), 76% (active); in test [11] (at 0.000305 µM, OCI-P5x cells, without rucaparib), 79.5% (active); in [11] (at 0.00122 µM, OCI-C5x cells, with rucaparib 10 µM, 100% = cells with rucaparib alone) it was 134% (inactive); in test [11] (at 0.00122 µM, OCI-C5x cells, without rucaparib), 97.4% (active). Further, the viability is 73.7% (active) in test [11] (at 0.00122 µM, OCI-P5x cells, with rucaparib 20 µM, 100% = cells with rucaparib alone); 86.4% (active) in test [11] (at 0.00122 µM, OCI-P5x cells, without rucaparib); 117% (inactive) in [11] (at 0.00488 µM, OCI-C5x cells, with rucaparib 10 µM, 100% = cells with rucaparib alone); 97.4% (active) in test [11] (at 0.00488 µM, OCI-C5x cells, without rucaparib); 56.6% (active) in [11] (at 0.00488 µM, OCI-P5x cells, with rucaparib 20 µM, 100% = cells with rucaparib alone); 87.5% (active) in test [11] (at 0.00488 µM, OCI-P5x cells, without rucaparib). The viability in test [11] (at 0.0195 µM, OCI-C5x cells, with rucaparib 10 µM, 100% = cells with rucaparib alone) was 108% (inactive); in [11] (at 0.0195 µM, OCI-C5x cells, without rucaparib), 81.6% (active); in [11] (at 0.0195 µM, OCI-P5x cells, with rucaparib 20 µM, 100% = cells with rucaparib alone) it was 55.1% (active); in [11] (at 0.0195 µM, OCI-P5x cells, without rucaparib) it was 90.2% (active); in [11] (at 0.0781 µM, OCI-C5x cells, with rucaparib 10 µM, 100% = cells with rucaparib alone), 81.1% (active); in test [11] (at 0.0781 µM, OCI-C5x cells, without rucaparib), 53.1% (active). The viability is 44.5% (active) in test [11] (at 0.0781 µM, OCI-P5x cells, with rucaparib 20 µM, 100% = cells with rucaparib alone); 73.5% (active) in test [11] (at 0.0781 µM, OCI-P5x cells, without rucaparib); 48% (active) in test [11] (at 0.313 µM, OCI-C5x cells, with rucaparib 10 µM, 100% = cells with rucaparib alone); 30.6% (active) in [11] (at 0.313 µM, OCI-C5x cells, without rucaparib); 26% (active) in test [11] (at 0.313 µM, OCI-P5x cells, with rucaparib 20 µM, 100% = cells with rucaparib alone); 21.6% (active) in test [11] (at 0.313 µM, OCI-P5x cells, without rucaparib). Also, the viability in [11] (at 1.25 µM, OCI-C5x cells, with rucaparib 10 µM, 100% = cells with rucaparib alone) was 33.5% (active); in [11] (at 1.25 µM, OCI-C5x cells, without rucaparib), 20% (active); in test [11] (at 1.25 µM, OCI-P5x cells, with rucaparib 20 µM, 100% = cells with rucaparib alone), 13.7% (active); in test [11] (at 1.25 µM, OCI-P5x cells, without rucaparib), 9.05% (active); in test [11] (at 5 µM, OCI-C5x cells, with rucaparib 10 µM, 100% = cells with rucaparib alone), 13% (active); in test [11] (at 5 µM, OCI-C5x cells, without rucaparib) it was 8.94% (active). The viability in test [11] (at 5 µM, OCI-P5x cells, with rucaparib 20 µM, 100% = cells with rucaparib alone) is 6.86% (active); in test [11] (at 5 µM, OCI-P5x cells, without rucaparib), 3.71% (active).

`CCS(=O)(=O)c1cccc(-c2cc(C(=O)NC3CCN(C)CC3)c(C)c3[nH]c4ncc(C)cc4c23)c1`: the AC50 in test [1] was 590 nM (active); in test [2] it was 2960 nM (active); in test [3] it was 2640 nM (active); in test [4], 5260 nM (active); in test [5], 1480 nM (active); in [6], 590 nM (active). The concentration at half-maximal activity (AC50) in test [7] was 8330 nM (active); in [8] it was 1480 nM (active). For the same compound, the IC50 in test [9] is 1480 nM (active). Also, the fold change was 1.06 (inactive) in test [12] (setting [14]) and 0.946 in test [12] (setting [15]). The cell count in test [12] (setting [16]) is 1160; in [12] (setting [17]), 1090. Further, the figures for the z-score in [13] (setting [18]) and in test [13] (setting [19]) were 2.57 (active) and -0.249, respectively.

As for `Cc1cnc(Nc2ccc(N3CCN(C)CC3)cc2)nc1Nc1cccc(S(=O)(=O)NC(C)(C)C)c1`, the AC50 in [1] was 2950 nM (active); in test [2], 5900 nM (active); in test [3], 5900 nM (active); in test [4], 6620 nM (active); in test [5], 2950 nM (active); in test [6], 1860 nM (active). The AC50 is 14800 nM (active) in test [7] and 2950 nM (active) in test [8]. For the same compound, the half-inhibitory concentration (IC50) in [9] was 4680 nM (active). In addition, the fold change is 1.22 (inactive) in [12] (setting [14]) and 0.413 in [12] (setting [15]). Moreover, the cell count was determined as 2300 in [12] (setting [16]) and 1880 in test [12] (setting [17]). Besides, the values for the z-score in test [13] (setting [18]) and in [13] (setting [19]) were 1.59 (inactive) and -3.35, respectively.

Consider `Cc1ccccc1C(C(=O)NC1CCCCC1)N(C(=O)Cn1ccnc1C)c1cccc(F)c1` (configuration not stated), for which the compound was classed as inactive in test [1], in [2], in [3], in test [4], in [5] and in test [6]. Besides, the call in test [7], in test [8] and in [9] was inactive. Moreover, the fold change is 0.844 (inactive) in [12] (setting [14]) and 0.447 in [12] (setting [15]). For the same compound, the values for the cell count in test [12] (setting [16]) and in test [12] (setting [17]) were 8020 and 9500, respectively. Moreover, the z-score is 0.145 (inactive) in test [13] (setting [18]) and 0.11 in test [13] (setting [19]).

For the compound `O=C(Nc1c(Cl)cncc1Cl)c1ccc(OC(F)F)c(OCC2CC2)c1`, the compound was classed as inactive in [1], in test [2], in test [3], in [4], in [5] and in test [6]. In addition, the outcome in test [7], in test [8] and in test [9] was inactive. Further, the fold change in [12] (setting [14]) is 0.886 (inactive); in test [12] (setting [15]), 1.06. In addition, the cell count worked out at 8020 in test [12] (setting [16]) and 9050 in [12] (setting [17]). Further, the z-score in test [13] (setting [18]) is -0.193 (inactive); in test [13] (setting [19]), -1.74.

On to `COc1cc2c(cc1OC)C1CC(=O)C(CC(C)C)CN1CC2` (configuration not stated), for which the result in test [1], in [2], in test [3], in test [4], in test [5] and in test [6] was inactive. In addition, the compound was called inactive in [7], in [8] and in test [9]. Moreover, the results for the fold change in [12] (setting [14]) and in test [12] (setting [15]) were 0.996 (inactive) and 0.689, respectively. Moreover, the cell count was determined as 9770 in test [12] (setting [16]) and 9800 in test [12] (setting [17]).

Usually AC50 stands for the concentration at which the activity in the assay is half-maximal. In general, IC50 refers to the concentration at which inhibition is half-maximal. The viability is a read-out of living cells in per cent, often relative to untreated cells.
